Active and inactive are the calls of the source. How the calls were made is not given here.

The target of this assay is Pantothenate synthetase (Mycobacterium tuberculosis (strain ATCC 25618 / H37Rv)) (UniProt P9WIL5). Put plainly: Recombinant Mtb pantothenate synthetase (PanC) inhibitors, coupled enzyme, confirmatory (AID 375).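 Further: 0% = full reaction with vehicle and 100% = no enzyme background.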 The settings on record: coupled enzyme assay; at 10 µM, active compounds read high.
Chain of Pantothenate synthetase (Mycobacterium tuberculosis (strain ATCC 25618 / H37Rv)) (P9WIL5 whole entry, looked up): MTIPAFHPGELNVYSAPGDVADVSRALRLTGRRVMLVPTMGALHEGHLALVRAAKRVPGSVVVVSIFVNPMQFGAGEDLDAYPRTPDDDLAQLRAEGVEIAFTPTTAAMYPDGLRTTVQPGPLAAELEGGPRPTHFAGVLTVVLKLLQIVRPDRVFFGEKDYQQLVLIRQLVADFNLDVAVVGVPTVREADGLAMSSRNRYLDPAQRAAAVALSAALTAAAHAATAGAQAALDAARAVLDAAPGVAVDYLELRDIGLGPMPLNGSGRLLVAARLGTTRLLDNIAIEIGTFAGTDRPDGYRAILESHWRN
As usually defined, the inhibition is how much of the control response was suppressed. In the case of `Cc1cc(Cl)cc2c1NC(=O)[C@]21[C@@H]2C(=O)N(Cc3ccccc3)C(=O)[C@@H]2[C@@H]2CCCN21`, the inhibition was 6% (inactive).

Regarding `CC1(C)CC(=O)c2cnc(NCc3ccco3)nc2C1`, the inhibition was 0% (inactive).

On to `Cc1occc1C(=O)N1CCN(c2ncccn2)CC1`, for which the inhibition is 6% (inactive). `c1nnc(NC2=NCCCCC2)s1`: the inhibition was 0% (inactive). In the case of `COc1ccccc1N1CCN(Cc2nc(N)nc(Nc3ccc(C)c(Cl)c3)n2)CC1` it was 3% (inactive). Then `O=S(c1ccsc1)c1ccsc1`, with 0% (inactive); and `CN(CC(=O)O)S(=O)(=O)c1cc(Cl)ccc1Cl`, with 1% (inactive). Then `NC(CO)C(=O)NNCc1ccc(O)c(O)c1O` (centres undefined), with 0% (inactive). For `Cc1c(C(=O)NCc2ccccn2)sc2nc(-c3ccc(F)cc3)cn12`, the inhibition was 0% (inactive).

As to `C=CCn1c(Br)nc2c1c(=O)[nH]c(=O)n2C`, the inhibition was 0% (inactive). For the compound `CC(C(=O)Nc1ccccc1-c1ccccc1)N1CCN(C(=O)c2ccco2)CC1` (centres undefined), the inhibition is 0% (inactive). Then `CCCC(=O)C1=C(N(C)c2ccccc2)CC(C)(C)C(C(=O)OC)C1=O` (centres undefined), with 1% (inactive).

Regarding `CCOC(=O)/C(C#N)=C(/C)c1ccc(OC)cc1`, the inhibition was 0% (inactive). Then `COCCN(CCOC)Cc1c(C)[nH]c2ccccc2c1=O`, with 0% (inactive).

As for `Cc1cc(/C=N\O)c(C)n1-c1ccncc1`, the inhibition is 0% (inactive). In the case of `CCC(CC)C(=O)Nc1cccc(C(=O)NCc2ccco2)c1` it was 6% (inactive). In the case of `Cc1cc(NS(=O)(=O)c2ccc(NC(=O)COc3ccccc3C(C)C)cc2)no1` it was 0% (inactive); in that of `CC1(C)CC(=O)C(C=Nc2ccncc2)=C(O)C1`, 0% (inactive).

For `CCC(C)(C(=O)NC1CCCC1)N(Cc1cccs1)C(C)=O` (centres undefined), the inhibition is 2% (inactive). In the case of `N#CC1=C(SCC(=O)c2cc3ccccc3oc2=O)NC(=O)C(C#N)C12CCCC2` (centres undefined) it was 0% (inactive).

As to `COc1ccc(S(=O)(=O)Nc2ccccc2SC)cc1C`, the inhibition is 0% (inactive). Then `NS(=O)(=O)c1cc2c(cc1Cl)NC(C1C[C@H]3C=C[C@@H]1C3)NS2(=O)=O` (some centres undefined), with 0% (inactive). In the case of `O=C(CSc1nnnn1-c1ccccc1)c1cc2ccccc2oc1=O` it was 0% (inactive); in that of `O=C(O)Cc1ccccc1C(=O)O`, 0% (inactive). For the compound `CC(=O)c1ccc(Oc2cc(C)nc(-n3nc(C)cc3C)n2)cc1`, the inhibition is 4% (inactive). Then `O=C(Nc1ccc(N2CCCC2=O)cc1)c1cccc(F)c1`, with 4% (inactive); and `COc1ccc(-n2c(=O)c3c4c(sc3n3c(C)nnc23)CCCC4)cc1`, with 3% (inactive); and `CCOC(=O)CNC(=O)Nc1nnc(-c2ccc(OCC)cc2)o1`, with 5% (inactive). In the case of `Nc1c(C(=O)NCCN2CCOCC2)c2nc3ccccc3nc2n1-c1ccc2c(c1)OCO2`, the inhibition is 1% (inactive). In the case of `C=CCOC(=O)CCC(=O)Nc1cc(OC)nc(OC)n1` it was 0% (inactive); in that of `Cc1nc(Sc2cccn2C)c(C(F)(F)F)c(=O)[nH]1`, 0% (inactive). Take `OCCN1CCN(CC(O)COc2ccc3ccccc3c2)CC1` (centres undefined): the inhibition was 0% (inactive).

In the case of `CC(C)n1nnnc1SCC(=O)Nc1ccccc1N1CCOCC1`, the inhibition is 1% (inactive).

For `COc1ccc(C(=O)Nc2cccnc2)cc1C(=O)Nc1cccnc1`, the inhibition was 0% (inactive). Then `O=P(CCNCc1ccco1)(c1ccccc1)c1ccccc1`, with 0% (inactive). For `Cn1cc(NC(=O)c2cc(NC(=O)c3cc(NC=O)cn3C)cn2C)cc1C(=O)NCCC(=N)N`, the inhibition is 10% (inactive). Then `COc1ccc(NC(=O)C2CCCCN2S(=O)(=O)c2ccc(F)cc2)cc1` (centres undefined), with 0% (inactive); and `Cc1cc2cc(CN(CC3CCCO3)C(=O)c3cnccn3)c(=O)[nH]c2cc1C` (centres undefined), with 4% (inactive); and `N#CC(C(=O)Nc1ccccc1)=C1CCCCC1`, with 7% (inactive).

The values are drawn from PubChem BioAssay.
